PubChem BioAssay AID1159580 (chemical genetic matrix, 2015)
Several values for one entry are separate records, joined by “and”; a condition that tells them apart may be missing. Equal entries are not always repeated. The whole screen tested about 5,500 compounds, of which about 2,000 (36%) were called active. Not shown: some 18% with an inconclusive outcome. No stated cut-off is given here; in the data, active means normalized growth mostly below about 0.91 (no sharp cut-off); inconclusive means no clear call, values can overlap the other calls; inactive means mostly above about 0.92. The list shows a part of the results.

Assay: chemical genetic growth profiling, strain panel (AID 1159580);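 further: tested at 20 µM; growth read once vehicle control cultures reached saturation at 30 °C; 1 = growth at the plate median or of vehicle wells; lower values mean less growth of the strain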
Settings: S. cerevisiae deletion strains, growth OD

Measured: normalized growth

COCCc1ccc(OCC(O)CNC(C)C)cc1 (stereo unspecified)
inactive: locus YAL013W, strain DEP1, active compounds read low 1.01 | locus YAL021C, strain ccr4, active compounds read low 1 | locus YAL026C, strain drs2, active compounds read low 1.01 | locus YAL030W, strain snc1, active compounds read low 0.988 | locus YAL040C, strain CLN3, active compounds read low 0.996 | locus YBL061C, strain skt5, active compounds read low 0.989 | locus YBR009C, strain hhf1, active compounds read low 0.998 | locus YBR021W, strain FUR4, active compounds read low 1.01 | locus YBR023C, strain chs3, active compounds read low 0.987 | locus YBR171W, strain sec66, active compounds read low 0.986 | locus YBR229C, strain ROT2, active compounds read low 1 | locus YBR231C, strain swc5, active compounds read low 1.01 | locus YBR279W, strain paf1, active compounds read low 1.01 | locus YCL011C, strain gbp2, active compounds read low 0.96 | locus YCL016C, strain dcc1, active compounds read low 0.966 | locus YCL029C, strain bik1, active compounds read low 1.03 | locus YCL061C, strain MRC1 (second series), active compounds read low 1 | locus YCL061C, strain MRC1, active compounds read low 0.997 | locus YCL069W, strain vba3, active compounds read low 0.992 | locus YCR088W, strain abp1, active compounds read low 1 | locus YDL005C, strain med2, active compounds read low 1 | locus YDL035C, strain GPR1, active compounds read low 0.997 | locus YDL040C, strain nat1, active compounds read low 1.01 | locus YDL074C, strain BRE1, active compounds read low 1.02 | locus YDL101C, strain DUN1, active compounds read low 1.02 | locus YDL134C, strain PPH21, active compounds read low 1 | locus YDL185W, strain tfp1, active compounds read low 1.01 | locus YDL192W, strain arf1, active compounds read low 1 | locus YDR001C, strain nth1, active compounds read low 0.979 | locus YDR069C, strain doa4, active compounds read low 0.991 | locus YDR101C, strain arx1, active compounds read low 1.01 | locus YDR137W, strain rgp1, active compounds read low 0.942 | locus YDR150W, strain NUM1, active compounds read low 1 and 0.986 | locus YDR159W, strain sac3, active compounds read low 1.02 | locus YDR162C, strain NBP2, active compounds read low 1 | locus YDR195W, strain ref2 0.998 | locus YDR297W, strain sur2, active compounds read low 1.02 | locus YDR318W, strain mcm21, active compounds read low 1.02 | locus YDR334W, strain swr1, active compounds read low 0.942 | locus YDR335W, strain msn5, active compounds read low 0.984 | locus YDR363W, strain ESC2, active compounds read low 1.02 | locus YDR388W, active compounds read low 1.02 | locus YDR392W, strain spt3, active compounds read low 0.944 | locus YDR502C, strain sam2, active compounds read low 0.997 | locus YEL003W, strain gim4, active compounds read low 0.996 | locus YEL037C, strain rad23, active compounds read low 0.989 | locus YEL061C, strain CIN8 (second series), active compounds read low 0.975 | locus YEL061C, strain CIN8, active compounds read low 1.01 | locus YER002W, strain NOP16, active compounds read low 0.993 | locus YER015W, strain faa2, active compounds read low 0.988 | locus YER016W, strain bim1, active compounds read low 0.999 | locus YER110C, active compounds read low 1.01 | locus YER111C, strain swi4, active compounds read low 1 | locus YER155C, strain BEM2 (second series), active compounds read low 1.02 | locus YER155C, strain BEM2, active compounds read low 1 | locus YER167W, strain BCK2, active compounds read low 0.981 | locus YFR010W, strain ubp6, active compounds read low 0.978 | locus YGL078C, strain dbp3, active compounds read low 1.01 | locus YGL086W, strain mad1, active compounds read low 1 | locus YGL167C, strain pmr1, active compounds read low 0.989 | locus YGL173C, strain kem1, active compounds read low 1 | locus YGL227W, strain vid30, active compounds read low 0.988 | locus YGL240W, strain doc1, active compounds read low 1.03 | locus YGL248W, strain PDE1, active compounds read low 1.01 | locus YGL253W, strain hxk2, active compounds read low 0.983 | locus YGR078C, strain PAC10, active compounds read low 1.02 | locus YGR135W, strain pre9, active compounds read low 1.01 | locus YGR229C, strain SMI1, active compounds read low 1.01 and 1.02 | locus YGR252W, strain gcn5, active compounds read low 0.978 | locus YHR013C, strain ard1, active compounds read low 0.956 | locus YHR027C, strain rpn1, active compounds read low 0.971 | locus YHR030C, strain SLT2, active compounds read low 1 and 1.06 | locus YHR079C, strain IRE1 (second series), active compounds read low 1.02 | locus YHR079C, strain IRE1, active compounds read low 1.07 | locus YHR094C, strain hxt1, active compounds read low 1.01 | locus YHR129C, strain ARP1, active compounds read low 1.01 | locus YHR142W, strain chs7, active compounds read low 0.943 | locus YHR200W, strain rpn10, active compounds read low 1.02 | locus YIL066C, strain RNR3, active compounds read low 1.01 | locus YIL073C, strain SPO22, active compounds read low 1.04 | locus YIL125W, strain kgd1, active compounds read low 1.01 | locus YIR030C, strain dcg1, active compounds read low 1.02 | locus YJL092W, strain hpr5, active compounds read low 0.988 | locus YJL095W, strain BCK1 (second series), active compounds read low 0.994 | locus YJL095W, strain BCK1, active compounds read low 1.03 and 1.04 | locus YJL115W, strain asf1, active compounds read low 0.964 | locus YJL129C, strain trk1, active compounds read low 1 | locus YJL134W, strain LCB3, active compounds read low 1 | locus YJL154C, strain vps35, active compounds read low 0.973 | locus YJL164C, strain tpk1, active compounds read low 1.01 | locus YJL166W, strain qcr8, active compounds read low 0.981 | locus YJL168C, strain set2, active compounds read low 1.03 | locus YJL187C, strain SWE1 (second series), active compounds read low 1.03 | locus YJL187C, strain SWE1, active compounds read low 1.04 | locus YJR043C, strain POL32, active compounds read low 1.01 | locus YJR066W, strain TOR1, active compounds read low 1.01
